# ± gives the standard deviation of the averaged measurements. Whole data set: some 2,900 compounds, median “NF-kB SEAP reporter activity, fold change vs agonist alone” near 0.99, cut for the highest 2% near 2.6. This excerpt belongs to a sample that is enriched for the highest values.
# Columns and labels:
# RAW-Dual [1] = experiment: NF-kB SEAP reporter activity, fold change vs agonist alone; cytotoxicity flag (confluency mask): cytotoxic (confluency <70% of control); higher = enhanced NF-kB activity
# How it was run: (§1)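 Cytotoxic wells were those whose IncuCyte confluency was below 70% of agonist controls in both mask sets. The cells were RAW-Dual macrophages at 50,000 cells/well in DMEM on 384-well plates, dosed with 50 nL of library stock by pin tool, stimulated with a PRR agonist 1 h later, and kept at 37 °C, 5% CO2 for 20 hours. IRF and NF-κB reporter activity, as fold change over agonist-alone wells, came from supernatant read by QuantiLuc luminescence and QuantiBlue absorbance, respectively.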
# RAW-Dual [2] = experiment: NF-kB SEAP reporter activity, fold change vs agonist alone; higher = enhanced NF-kB activity
# How it was run: as §1
# RAW-Dual [3] = experiment: NF-kB SEAP reporter activity, fold change vs agonist alone; cytotoxicity flag (confluency mask): not cytotoxic; higher = enhanced NF-kB activity
# How it was run: as §1
# [4] = agonist: ODN 1826 (TLR9) 0.5 ug/mL
# [5] = agonist: Pam2CSK4 (TLR2/6) 0.1 ug/mL
# [6] = agonist: Pam3CSK4 (TLR2/1) 0.1 ug/mL
# [7] = library stock concentration (final ~1000-fold dilution): 10 mM, cytotoxicity flag (confluency mask): not cytotoxic, agonist: MPLA (TLR4) […]
# [8] = library stock concentration (final ~1000-fold dilution): 10 mM, cytotoxicity flag (confluency mask): not cytotoxic, agonist: Imiquimod (TLR7) […]
smiles,measurement,setting,value
CNC(C)C(=O)NC(C(=O)N1CCCC1C(=O)NC1c2ccccc2CC1OCC#CC#CCOC1Cc2ccccc2C1NC(=O)C1CCCN1C(=O)C(NC(=O)C(C)NC)C1CCCCC1)C1CCCCC1 (configuration not stated) (library stock concentration (final ~1000-fold dilution): 10 mM water),NF-kB SEAP reporter activity,RAW-Dual [1]; agonist: LPS (TLR4) 0.1 ug/mL,0.764
same,NF-kB SEAP reporter activity,RAW-Dual [1]; [4],1.11
same,NF-kB SEAP reporter activity,RAW-Dual [1]; [5],0.798
same,NF-kB SEAP reporter activity,RAW-Dual [1]; [6],0.718
CNC(C)C(=O)NC(C(=O)N1CCCC1C(=O)NC1c2ccccc2CC1OCC#CC#CCOC1Cc2ccccc2C1NC(=O)C1CCCN1C(=O)C(NC(=O)C(C)NC)C1CCCCC1)C1CCCCC1 (configuration not stated),NF-kB SEAP reporter activity,"RAW-Dual [2]; library stock concentration (final ~1000-fold dilution): 10 mM water, cytotoxicity flag (confluency mask): cytotoxic (confluency <70% of control), agonist: Imiquimod (TLR7) […]",0.836
same,NF-kB SEAP reporter activity,"RAW-Dual [2]; library stock concentration (final ~1000-fold dilution): 10 mM water, cytotoxicity flag (confluency mask): cytotoxic (confluency <70% of control), agonist: MPLA (TLR4) […]",0.786
CC1(F)C(O)C(CO)OC1n1ccc(=O)[nH]c1=O (configuration not stated),NF-kB SEAP reporter activity,RAW-Dual [2]; [7],1.02
CC1(F)C(O)C(CO)OC1n1ccc(=O)[nH]c1=O (configuration not stated) (library stock concentration (final ~1000-fold dilution): 10 mM),NF-kB SEAP reporter activity,RAW-Dual [3]; agonist: LPS (TLR4) 0.1 ug/mL,1.26
same,NF-kB SEAP reporter activity,RAW-Dual [3]; [4],0.945
same,NF-kB SEAP reporter activity,RAW-Dual [3]; [5],0.82
same,NF-kB SEAP reporter activity,RAW-Dual [3]; [6],0.78
CC1COCCN1c1cc(-c2ccnn2C)c2ccnc(-c3ccn[nH]3)c2n1.Cl (configuration not stated),NF-kB SEAP reporter activity,RAW-Dual [2]; [8],1.48
same,NF-kB SEAP reporter activity,RAW-Dual [2]; [7],2.05
CC1COCCN1c1cc(-c2ccnn2C)c2ccnc(-c3ccn[nH]3)c2n1.Cl (configuration not stated) (library stock concentration (final ~1000-fold dilution): 10 mM),NF-kB SEAP reporter activity,RAW-Dual [3]; agonist: LPS (TLR4) 0.1 ug/mL,1.89
same,NF-kB SEAP reporter activity,RAW-Dual [3]; [4],0.957
same,NF-kB SEAP reporter activity,RAW-Dual [3]; [5],1.09
same,NF-kB SEAP reporter activity,RAW-Dual [3]; [6],1.19
CC(C)NCC(O)COc1cccc2ccccc12.Cl (configuration not stated) (library stock concentration (final ~1000-fold dilution): 10 mM),NF-kB SEAP reporter activity,RAW-Dual [3]; agonist: LPS (TLR4) 0.1 ug/mL,0.913
same,NF-kB SEAP reporter activity,RAW-Dual [3]; [4],0.94
same,NF-kB SEAP reporter activity,RAW-Dual [3]; [5],0.822
same,NF-kB SEAP reporter activity,RAW-Dual [3]; [6],1.08
CC(C)NCC(O)COc1cccc2ccccc12.Cl (configuration not stated),NF-kB SEAP reporter activity,RAW-Dual [2]; [8],1.07
same,NF-kB SEAP reporter activity,RAW-Dual [2]; [7],1.04
CNCCN(C)Cc1c[nH]nc1-c1ccc(OC2CC(OCCC3CCOCC3)C2)cc1.Cl.Cl (configuration not stated),NF-kB SEAP reporter activity,RAW-Dual [2]; [8],0.935
same,NF-kB SEAP reporter activity,RAW-Dual [2]; [7],1.07
CNCCN(C)Cc1c[nH]nc1-c1ccc(OC2CC(OCCC3CCOCC3)C2)cc1.Cl.Cl (configuration not stated) (library stock concentration (final ~1000-fold dilution): 10 mM),NF-kB SEAP reporter activity,RAW-Dual [3]; agonist: LPS (TLR4) 0.1 ug/mL,0.836
same,NF-kB SEAP reporter activity,RAW-Dual [3]; [4],0.674
same,NF-kB SEAP reporter activity,RAW-Dual [3]; [5],0.874
same,NF-kB SEAP reporter activity,RAW-Dual [3]; [6],0.586
CCCOc1ccc(CCc2nc3cc(-c4c(C)noc4C)ccc3n2CCN2CCOCC2)cc1.Cl,NF-kB SEAP reporter activity,RAW-Dual [2]; [8],1.53
same,NF-kB SEAP reporter activity,RAW-Dual [2]; [7],1.98
CCCOc1ccc(CCc2nc3cc(-c4c(C)noc4C)ccc3n2CCN2CCOCC2)cc1.Cl (library stock concentration (final ~1000-fold dilution): 10 mM),NF-kB SEAP reporter activity,RAW-Dual [3]; agonist: LPS (TLR4) 0.1 ug/mL,2.48
same,NF-kB SEAP reporter activity,RAW-Dual [3]; [4],1.9
same,NF-kB SEAP reporter activity,RAW-Dual [3]; [5],0.609
same,NF-kB SEAP reporter activity,RAW-Dual [3]; [6],1.04
COc1ccc(CCc2nc3cc(-c4c(C)noc4C)ccc3n2CC(C)N2CCOCC2)cc1Cl (configuration not stated) (library stock concentration (final ~1000-fold dilution): 10 mM),NF-kB SEAP reporter activity,RAW-Dual [3]; agonist: LPS (TLR4) 0.1 ug/mL,4.47
same,NF-kB SEAP reporter activity,RAW-Dual [3]; [4],2.49
same,NF-kB SEAP reporter activity,RAW-Dual [3]; [5],1.06
same,NF-kB SEAP reporter activity,RAW-Dual [3]; [6],2.27
COc1ccc(CCc2nc3cc(-c4c(C)noc4C)ccc3n2CC(C)N2CCOCC2)cc1Cl (configuration not stated),NF-kB SEAP reporter activity,RAW-Dual [2]; [8],1.51
same,NF-kB SEAP reporter activity,RAW-Dual [2]; [7],2.65
Cc1nc2cc(F)c(F)cc2n1-c1cncc(Nc2ccc(C(F)(F)F)cc2)n1 (library stock concentration (final ~1000-fold dilution): 10 mM),NF-kB SEAP reporter activity,RAW-Dual [3]; agonist: LPS (TLR4) 0.1 ug/mL,1.36
same,NF-kB SEAP reporter activity,RAW-Dual [3]; [4],1.31
same,NF-kB SEAP reporter activity,RAW-Dual [3]; [5],0.571
same,NF-kB SEAP reporter activity,RAW-Dual [3]; [6],0.582
Cc1nc2cc(F)c(F)cc2n1-c1cncc(Nc2ccc(C(F)(F)F)cc2)n1,NF-kB SEAP reporter activity,RAW-Dual [2]; [8],1.56
same,NF-kB SEAP reporter activity,RAW-Dual [2]; [7],1.33
CC1=CC2(O)OC3(CC2=C(C)C)C(C)CCC13 (configuration not stated),NF-kB SEAP reporter activity,RAW-Dual [2]; [8],0.957 ± 0.03
same,NF-kB SEAP reporter activity,RAW-Dual [2]; [7],1.03 ± 0.025
CC1=CC2(O)OC3(CC2=C(C)C)C(C)CCC13 (configuration not stated) (library stock concentration (final ~1000-fold dilution): 10 mM),NF-kB SEAP reporter activity,RAW-Dual [3]; agonist: LPS (TLR4) 0.1 ug/mL,1.04 ± 0.043
same,NF-kB SEAP reporter activity,RAW-Dual [3]; [4],0.938 ± 0.07
same,NF-kB SEAP reporter activity,RAW-Dual [3]; [5],0.963 ± 0.062
same,NF-kB SEAP reporter activity,RAW-Dual [3]; [6],1.06 ± 0.049
CCc1cc2c(cc1N1CCC(N3CCOCC3)CC1)C(C)(C)c1[nH]c3cc(C#N)ccc3c1C2=O.Cl,NF-kB SEAP reporter activity,"RAW-Dual [2]; library stock concentration (final ~1000-fold dilution): 2 mM, cytotoxicity flag (confluency mask): not cytotoxic, agonist: MPLA (TLR4) […]",1.31
CCc1cc2c(cc1N1CCC(N3CCOCC3)CC1)C(C)(C)c1[nH]c3cc(C#N)ccc3c1C2=O.Cl (library stock concentration (final ~1000-fold dilution): 2 mM),NF-kB SEAP reporter activity,RAW-Dual [3]; agonist: LPS (TLR4) 0.1 ug/mL,1.71
same,NF-kB SEAP reporter activity,RAW-Dual [3]; [4],1.17
same,NF-kB SEAP reporter activity,RAW-Dual [3]; [5],1.15
same,NF-kB SEAP reporter activity,RAW-Dual [3]; [6],1.15
O=C(O)c1ccc(/C=C2/SC(=S)N(Cc3cccc(C(F)(F)F)c3)C2=O)cc1,NF-kB SEAP reporter activity,RAW-Dual [2]; [8],0.954
same,NF-kB SEAP reporter activity,RAW-Dual [2]; [7],0.727
O=C(O)c1ccc(/C=C2/SC(=S)N(Cc3cccc(C(F)(F)F)c3)C2=O)cc1 (library stock concentration (final ~1000-fold dilution): 10 mM),NF-kB SEAP reporter activity,RAW-Dual [3]; agonist: LPS (TLR4) 0.1 ug/mL,0.619
same,NF-kB SEAP reporter activity,RAW-Dual [3]; [4],0.737
same,NF-kB SEAP reporter activity,RAW-Dual [3]; [5],0.832
same,NF-kB SEAP reporter activity,RAW-Dual [3]; [6],0.5
COc1cc(OCc2cccc(-c3ccccc3)c2C)cc(OC)c1CN1CCCCC1C(=O)O (configuration not stated) (library stock concentration (final ~1000-fold dilution): 10 mM),NF-kB SEAP reporter activity,RAW-Dual [1]; agonist: LPS (TLR4) 0.1 ug/mL,1.21
same,NF-kB SEAP reporter activity,RAW-Dual [1]; [4],0.794
same,NF-kB SEAP reporter activity,RAW-Dual [1]; [5],1.03
same,NF-kB SEAP reporter activity,RAW-Dual [1]; [6],1.17
COc1cc(OCc2cccc(-c3ccccc3)c2C)cc(OC)c1CN1CCCCC1C(=O)O (configuration not stated),NF-kB SEAP reporter activity,"RAW-Dual [2]; library stock concentration (final ~1000-fold dilution): 10 mM, cytotoxicity flag (confluency mask): cytotoxic (confluency <70% of control), agonist: Imiquimod (TLR7) […]",1.22
same,NF-kB SEAP reporter activity,"RAW-Dual [2]; library stock concentration (final ~1000-fold dilution): 10 mM, cytotoxicity flag (confluency mask): cytotoxic (confluency <70% of control), agonist: MPLA (TLR4) […]",1.03
Cc1nccn1CC1CCc2c(c3ccccc3n2C)C1=O.Cl (configuration not stated),NF-kB SEAP reporter activity,RAW-Dual [2]; [8],0.917
same,NF-kB SEAP reporter activity,RAW-Dual [2]; [7],0.785

# Reference: the supplement of paper PMC10037445
